Measured values: ChEMBL document CHEMBL3988442, “University of Dundee, Small-Polar-MMV Screening Library” (2021)
The whole screen tested about 48,000 compounds, of which about 13,000 (27%) showed an effect of 50% or more. Some of the results follow.

Each compound was assayed on Wolbachia pipientis (assay: Anti-Wolbachia Cell-Based Screen). Details: 5 µM.
Format: functional
Design: scale not given: in the data most compounds retested in dose-response had high values

Row | SMILES | Percent Effect
1 | CN(Cc1ccc(Cl)s1)C(=O)NCc1nnc2n1CCC2 | 3.09%
2 | CC(C)C1CCCN1C(=O)c1ccc(-n2ncc(C#N)c2N)cc1 (stereo not given) | -2.457%
3 | CCn1ccnc1CN1CCN(CC(=O)NC(C)(C#N)C2CC2)CC1 (stereo not given) | -16.24%
4 | COc1ccc2nc(C3CC3)cc(C(=O)NCc3ncnn3C)c2c1 | -9.156%
5 | COc1cc2nc3n(c(=O)c2cc1OC)CCN(C(=O)C1CC1)CC3 | 109.5%
6 | Cc1nc(NS(=O)(=O)c2ccc(C)c(Br)c2)no1 | -20.05%
7 | CC(C)Oc1ncc(C(=O)N2CCc3ccc(O)cc3C2)cc1Cl | -26.56%
8 | Cc1ccc(CN(C)Cc2cc(C3CC3)[nH]n2)c(O)n1 | 7.171%
9 | Cc1ccccc1[C@@H]1CN(Cc2c(C)noc2C)C[C@H]1C(=O)O | -12.73%
10 | Cc1cc(-c2nccn2CCN2CCCCC2CO)oc1C (stereo not given) | 12.23%
11 | CC(C)CN1C(=O)CC[C@]12CC[C@@H](NC(=O)NCc1cccnc1)CC2.O=C(O)C(F)(F)F | 100.3%
12 | CC1CCN(CC2CCN(C(=O)c3c[nH]c4ncccc34)CC2)CC1 | -10.12%
13 | CCc1nc(CN2CCCC(NCc3nnc(C4CC4)o3)C2)no1 (stereo not given) | 5.014%
14 | CCn1ncc2c1C(COC)CN(S(=O)(=O)C1CC1)C2 (stereo not given) | -7.886%
15 | Cc1nn(C)c(N2CCOCC2)c1CNC1CCOc2ccccc21 (stereo not given) | -6.51%
16 | O=C(NCCc1[nH]nc2c1CCCC2)C1CCCN(Cc2ccco2)C1 (stereo not given) | 3.369%
17 | CNc1cc(C)nc(N2C[C@H](C3CC3)[C@@H](N)C2)n1 | -22.96%
18 | CCN1CCCN(C(=O)c2cnc(OC(C)C)c(Cl)c2)CC1 | 20.31%
19 | CCOCC1CN(C(=O)c2ccncc2)Cc2nn(C)cc21.O=C(O)C(F)(F)F (stereo not given) | -7.804%
20 | O=C1N(c2ccc(Cl)cc2)Cc2n[nH]c(=O)n21 | 3.53%
21 | Cc1sc2ncc(-c3ccnc(NC4CCN(C)CC4)n3)c(=O)n2c1C | 102.6%
22 | Cc1cc(C(=O)Nc2ccc(OC3CCOCC3)c(C)c2)[nH]n1 | -9.28%
23 | CCc1noc(CNc2cc3c(cc2Cl)OCCO3)n1 | 29.93%
24 | COc1cc(C)sc1C(=O)N1CC(c2cccnc2)C1 | -11.08%
25 | O=C(CCCc1ccccn1)N1CCCC1c1noc(C2CC2)n1 (stereo not given) | 105.7%

Row | SMILES | Percent Effect
26 | CSc1ccccc1CCC1CCS(=O)(=O)C1 (stereo not given) | -15.64%
27 | O=C(c1cccnc1)N1CCOC(c2ccc(-c3cncnc3)cn2)C1 (stereo not given) | 91.28%
28 | CCCC(=O)NC(C)c1nnc2n1CCC2 (stereo not given) | 66.57%
29 | Cc1nc(CN2CCCC2c2[nH]ncc2C(=O)N(C)C)cs1 (stereo not given) | 135.6%
30 | CCOCCCNCc1cc2c(C)cc(C)cc2n2c(=O)n(C)nc12 | 119.1%
31 | CC(=O)c1cccc(NC(=O)C2CN(S(=O)(=O)C3CC3)C2)c1 | 8.617%
32 | O=CO.c1cc2nccc(CC3CCCN(C4CCOCC4)CC3)c2cn1 (stereo not given) | 113.5%
33 | COCCCN1C(=O)CC[C@H]2CN(Cc3ncc[nH]3)CC[C@H]21 | -5.769%
34 | Nc1ncc(-c2cccc(NC(=O)[C@@H]3CCCCN3)c2)cn1 | 116.6%
35 | Cn1cc(C#N)cc1C(=O)N1CCC2(CCCN(CC3CCC3)C2=O)C1 (stereo not given) | -29.9%
36 | COc1ccc(-c2nc(CN3CCOCS3(=O)=O)c(C)o2)cc1 | 1.396%
37 | O=C(COC[C@@]12CCC[C@@H]1CN(C1CCC1)C2)N1CCCC1.O=C(O)C(F)(F)F | 106.1%
38 | Cc1nnc([C@@H]2CCO[C@@H]3CCN(C(=O)Cc4ccsc4)C[C@@H]32)o1 | -11.03%
39 | CCOCCC(=O)NCC1COc2c(cccc2OC)C1 (stereo not given) | -9.333%
40 | Cc1cc(NC(=O)CNCc2csc(-c3ncccn3)n2)ccc1Cl | 12.11%
41 | Oc1cc(-c2cccs2)nc(C2CCCN(CC3=CCCOC3)C2)n1 (stereo not given) | 158.9%
42 | CCNC(=O)[C@@H]1C[C@@H](N)CN1C(=O)CCc1ccc(C)c(C)c1 | -3.444%
43 | Cc1cc(N2CCC(n3cc(CN4CCNCC4)nn3)CC2)ccn1 | -4.274%
44 | Cn1cc(-c2cnc(-c3ccnn3C)nc2)cc1C(=O)N1CCCC1 | 85.82%
45 | CC(=O)N1CCN(CCNc2ncc(Br)cc2C)CC1 | 3.175%
46 | CCC[C@@H]1CN(C(=O)c2ccccc2C(C)=O)C[C@H]1N(C)C | 5.199%
47 | O=C(NCCC1CN(Cc2c[nH]cn2)CCO1)Nc1ccccc1 (stereo not given) | -0.1872%
48 | Cc1cc(Nc2ccc3c(c2)CC(=O)N3)nc(C2CC2)n1 | -4.534%
49 | CCCS(=O)(=O)NC(=O)c1ccc(Br)o1 | -3.964%
50 | O=C(O)C(F)(F)F.O=C(O)C(F)(F)F.O=C1CC[C@H]2[C@H](CCN2c2ncc(F)cn2)N1c1cccnc1 | -9.717%

Row | SMILES | Percent Effect
51 | O=C(CSC1CCc2ccccc2NC1=O)NCCc1ccco1 (stereo not given) | 9.555%
52 | N#CC1(C(=O)N2CCC(Nc3cccnn3)CC2)CCCCC1 | -1.01%
53 | Cc1ncsc1C(=O)N1CCCC1c1c(C)nn(C)c1Cl (stereo not given) | 100%
54 | CCc1csc(CNc2cc(C)nc(-c3cccnc3)n2)n1 | 113.3%
55 | O=C(NCCN1CCOCC1)c1cc(Cl)c2c(c1)OCCCO2 | 12.84%
56 | Cc1nn(C)cc1-c1cc(-c2cn(C)nc2C)n(CC(=O)NC2CC2)n1 | 89.98%
57 | CSCC(C)(O)CNc1ccccn1 (stereo not given) | -2.267%
58 | Cc1cnn(CC2CCCCN2C(=O)c2cc(C(N)=O)cs2)c1 (stereo not given) | 3.915%
59 | Cc1ccc(C(=O)Nc2cccc3c2C(=O)NC3)c(C)n1 | -2.739%
60 | COc1ccc(-c2cc(CN)nc3ccnn23)cc1.Cl | 124.4%
61 | Cc1ccc(S(=O)(=O)NCCNc2cc(-n3cccc3)ncn2)c(C)c1 | 19.5%
62 | COC(=O)N1CCC(CNS(=O)(=O)c2cnn(C)c2)CC1 | -8.062%
63 | COc1cccc(CN(C(=O)Nc2nncs2)C2CCC(O)CC2)c1 (stereo not given) | 4.875%
64 | Cc1nc(C)n(CC2CCCN(CCCOc3ccccc3)C2)n1 (stereo not given) | -19.22%
65 | O=C(C1CCC1)N1CCOc2cccc(F)c21 | -0.5451%
66 | COc1cccc(N2CCN(C(=O)C(O)c3cccc(Cl)c3)CC2=O)c1 (stereo not given) | -25.1%
67 | Cc1nc(CNCC2COCc3c(-c4ccoc4)nnn3C2)cs1 (stereo not given) | -8.682%
68 | Cc1nn(C)c(C)c1C1CCCN1C(=O)CCc1ccco1 (stereo not given) | 103%
69 | CC(C)c1nc2n(n1)CC(NCc1ncc(-c3ccccc3)o1)CC2 (stereo not given) | -0.3467%
70 | CC1CCc2nc(O)c(C(=O)NCc3ccccc3F)cc2C1 (stereo not given) | -2.667%
71 | CO[C@@H]1CN(c2ccccc2)S(=O)(=O)[C@@]12CCN(S(C)(=O)=O)C2 | 80.67%
72 | Cc1ccc(C#N)c(N2CCC(c3nccn3CCN(C)C)CC2)n1 | -3.51%
73 | O=C(O)[C@@H]1CCN(C(=O)c2cscn2)[C@@H]1c1ccc(F)cc1 | 132.5%
74 | Oc1ccccc1CN1CCCCCC1c1cccs1 (stereo not given) | 93%
75 | CCn1ncc(CN2CCN(C(=O)Cn3cc(Br)c(C)n3)CC2)c1C | 124.7%

Row | SMILES | Percent Effect
76 | Cc1ccccc1CN1CCC[C@H]1c1nc(-c2cncnc2N)no1 | -17.12%
77 | CN(Cc1ccccc1F)C(=O)c1cc(Cl)c[nH]1 | 92.86%
78 | COc1c(C)cnc(CN2CCC(N(C)C(=O)C3CC3)CC2)c1C | 110.7%
79 | COc1ccccc1C(NC(=O)CN(C)C(C)C)c1noc(C)n1 (stereo not given) | -26.87%
80 | NC(=O)N1CCCN(CCCSCc2ccccc2)CC1 | -22.93%
81 | CN(C)c1nc2c(c(N3CCC(O)CC3)n1)CN(CC1CCOC1)CC2 (stereo not given) | 9.412%
82 | Cc1ccc(NC(=O)N2CCC3(CCC(C(=O)N(C)C)O3)CC2)cc1 (stereo not given) | 103.6%
83 | CS(=O)(=O)N1CCc2ncc(CNC(=O)C3CCC3)n2CC1 | 95.01%
84 | Cc1ccc(C(=O)N2C[C@@H]3CCN(c4cccnc4)C[C@@H]3C2)cn1.O=C(O)C(F)(F)F | 4.1%
85 | c1ccn2cc(CN3CCCC(c4ccn[nH]4)C3)nc2c1 (stereo not given) | 9.447%
86 | Cc1cc(N2CCN(Cc3ccccc3)CC(O)C2)cc(C)n1 (stereo not given) | -18.63%
87 | COc1ccc(N2CCN(C(=O)Cn3nccc3C)CC2(C)C)cc1 | 3.492%
88 | c1ccc(-c2cc(CN3CCC(c4ccn[nH]4)CC3)on2)cc1 | -18.74%
89 | Cc1nnc(CN(C)CCc2nc(-c3cccc(Cl)c3)no2)n1C | -15.48%
90 | Cc1noc(C2CCCN(C(=O)c3cc(Cl)cn3C)C2)n1 (stereo not given) | -4.017%
91 | CN(Cc1ccco1)[C@@H]1CN(CC2CCOCC2)C[C@@H]2CCCO[C@@H]21.O=C(O)C(F)(F)F.O=C(O)C(F)(F)F | 2.943%
92 | O=C1COC[C@H]([C@H](O)c2ccc(NC(=O)c3ccco3)cc2)N1 | -8.877%
93 | COCCN1CCN(CC(=O)NC2(C#N)CCCC2)CC1C (stereo not given) | 16.28%
94 | c1cc(C[C@H]2[C@H](N3CCOCC3)CCN2Cc2ccoc2)ccn1 | 0.9808%
95 | Cc1nc2ccccc2n1Cc1cc(C(=O)NC2CCOC2)no1 (stereo not given) | 107.5%
96 | Cc1ccc(C(=O)NCCC(C)C)cc1NS(C)(=O)=O | -0.7863%
97 | O=C(NC1CCN(CC2CC2)C1)c1ccc(N2CCC(O)CC2)cc1 (stereo not given) | -2.601%
98 | Cc1cnc(NC(=O)NCCOc2ncccc2Cl)s1 | 12.43%
99 | Cc1cccc(C(C(=O)NC(C)(C)CN2CCCC2)N(C)C)c1 (stereo not given) | 106.7%
100 | O=C(Nc1ccccc1)C1CN(CC2CCOCC2)CC12CCOCC2.O=C(O)C(F)(F)F (stereo not given) | -3.242%
